# Source: paper PMC7862700, “An all-to-all approach to the identification of sequence-specific readers for epigenetic DNA modifications on cytosine”
# Tests used:
# Test in all cases: DAPPL (digital affinity profiling via proximity ligation, sequencing); 10 mM Tris-HCl pH 7.5, 50 mM NaCl, 1 mM DTT, 4% glycerol, room temperature, 30 min; GST-TFs on glutathione beads, 16-mer random dsDNA library, 0.1% formaldehyde crosslink after washing; high values mean tight binding
# Details in all cases: protein: recombinant; tags: N-terminal GST; dsDNA, one strand shown
# [1] = target: T1, FLI1 (Homo sapiens, UniProt Q01543 1-452)
# T1 sequence: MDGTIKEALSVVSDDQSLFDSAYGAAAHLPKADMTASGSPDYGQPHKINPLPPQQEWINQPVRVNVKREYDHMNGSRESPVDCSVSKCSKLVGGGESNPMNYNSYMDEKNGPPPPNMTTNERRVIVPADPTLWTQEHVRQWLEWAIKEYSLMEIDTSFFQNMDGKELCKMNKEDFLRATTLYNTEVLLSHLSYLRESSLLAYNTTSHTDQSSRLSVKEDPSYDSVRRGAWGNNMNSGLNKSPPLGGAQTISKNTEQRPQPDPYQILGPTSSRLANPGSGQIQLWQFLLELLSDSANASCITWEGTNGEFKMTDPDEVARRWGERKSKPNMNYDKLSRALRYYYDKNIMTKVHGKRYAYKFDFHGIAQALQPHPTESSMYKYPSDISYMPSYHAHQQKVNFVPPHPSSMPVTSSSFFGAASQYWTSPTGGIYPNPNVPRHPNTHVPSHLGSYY
# Method in brief: (§1)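 Binding signal is each hexamer's read frequency for a factor divided by its frequency in the tag-only sample. The factors were GST-fused human transcription factors from yeast, captured on glutathione beads, DNA-barcoded and pooled with that sample. Pools were incubated with 200 nmole of a random double-stranded 16-mer DNA library in Tris/NaCl/DTT/glycerol buffer at room temperature for 30 min, then washed, crosslinked with 0.1% formaldehyde, proximity-ligated with BsaI/T4 ligase (1 h, 37 °C), PCR-amplified and sequenced on an Illumina NextSeq500.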
# [2] = target: T2, ELK1 (Homo sapiens, UniProt P19419 1-428)
# T2 sequence: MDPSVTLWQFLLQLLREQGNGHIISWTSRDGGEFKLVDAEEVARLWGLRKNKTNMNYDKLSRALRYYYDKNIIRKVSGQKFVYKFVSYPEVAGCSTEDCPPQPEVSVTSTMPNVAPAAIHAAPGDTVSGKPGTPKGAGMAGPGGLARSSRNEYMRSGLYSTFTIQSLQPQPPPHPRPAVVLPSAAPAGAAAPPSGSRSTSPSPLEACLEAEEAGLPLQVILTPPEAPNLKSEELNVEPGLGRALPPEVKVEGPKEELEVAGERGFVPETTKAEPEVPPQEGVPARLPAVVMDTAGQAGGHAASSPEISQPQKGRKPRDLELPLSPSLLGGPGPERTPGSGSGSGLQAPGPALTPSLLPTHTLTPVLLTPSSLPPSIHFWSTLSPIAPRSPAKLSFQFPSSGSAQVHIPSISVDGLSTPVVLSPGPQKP
# Method in brief: as §1
# [3] = target: T3, GABPA (Homo sapiens, UniProt Q06546 1-454)
# T3 sequence: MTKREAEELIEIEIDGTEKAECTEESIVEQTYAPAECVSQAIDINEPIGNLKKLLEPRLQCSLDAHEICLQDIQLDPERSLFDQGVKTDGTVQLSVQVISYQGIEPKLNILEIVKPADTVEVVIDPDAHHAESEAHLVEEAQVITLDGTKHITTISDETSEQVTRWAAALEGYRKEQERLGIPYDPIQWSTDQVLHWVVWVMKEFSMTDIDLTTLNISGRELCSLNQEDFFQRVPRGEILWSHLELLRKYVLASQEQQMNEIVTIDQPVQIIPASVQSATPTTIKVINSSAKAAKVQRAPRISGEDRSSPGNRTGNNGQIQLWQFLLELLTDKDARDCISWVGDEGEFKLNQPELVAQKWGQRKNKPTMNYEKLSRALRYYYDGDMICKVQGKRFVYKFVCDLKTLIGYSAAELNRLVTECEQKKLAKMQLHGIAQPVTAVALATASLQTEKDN
# Method in brief: as §1
# [4] = target: T4, ERG (Homo sapiens, UniProt P11308 1-479)
# T4 sequence: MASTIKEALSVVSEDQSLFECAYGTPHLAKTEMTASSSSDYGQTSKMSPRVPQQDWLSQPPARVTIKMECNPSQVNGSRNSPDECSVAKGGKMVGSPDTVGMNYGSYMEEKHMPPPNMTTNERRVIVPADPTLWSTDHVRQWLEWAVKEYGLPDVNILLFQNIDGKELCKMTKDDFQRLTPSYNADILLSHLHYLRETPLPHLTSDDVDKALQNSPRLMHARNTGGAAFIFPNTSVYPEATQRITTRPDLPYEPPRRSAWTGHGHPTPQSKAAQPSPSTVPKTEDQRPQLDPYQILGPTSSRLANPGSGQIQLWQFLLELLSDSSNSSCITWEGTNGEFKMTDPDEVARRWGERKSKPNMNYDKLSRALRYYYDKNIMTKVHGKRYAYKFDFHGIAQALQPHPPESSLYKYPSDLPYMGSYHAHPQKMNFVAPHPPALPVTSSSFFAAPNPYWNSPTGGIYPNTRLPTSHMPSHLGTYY
# Method in brief: as §1
# [5] = target: ELF1 (Homo sapiens, UniProt P32519 1-619)
# ELF1, sequence (P32519 whole entry): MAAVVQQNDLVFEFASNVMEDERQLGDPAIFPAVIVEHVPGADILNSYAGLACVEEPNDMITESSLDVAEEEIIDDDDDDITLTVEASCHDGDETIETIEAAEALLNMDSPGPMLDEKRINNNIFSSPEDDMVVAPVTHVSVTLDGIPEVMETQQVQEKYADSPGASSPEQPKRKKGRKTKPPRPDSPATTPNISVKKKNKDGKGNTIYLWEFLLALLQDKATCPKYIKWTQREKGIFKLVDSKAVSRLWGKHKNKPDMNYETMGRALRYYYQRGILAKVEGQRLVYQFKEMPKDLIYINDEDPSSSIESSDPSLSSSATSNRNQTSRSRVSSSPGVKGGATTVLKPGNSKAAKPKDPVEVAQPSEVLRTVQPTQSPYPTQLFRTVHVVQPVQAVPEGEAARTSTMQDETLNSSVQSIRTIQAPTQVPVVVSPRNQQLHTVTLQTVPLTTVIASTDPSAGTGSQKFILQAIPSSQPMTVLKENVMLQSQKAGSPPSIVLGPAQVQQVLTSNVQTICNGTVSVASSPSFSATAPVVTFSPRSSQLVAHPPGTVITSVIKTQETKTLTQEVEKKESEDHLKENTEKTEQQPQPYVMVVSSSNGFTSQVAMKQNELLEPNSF
# Method in brief: as §1
# [6] = target: T5, EHF (Homo sapiens, UniProt Q9NZC4 1-300)
# T5 sequence: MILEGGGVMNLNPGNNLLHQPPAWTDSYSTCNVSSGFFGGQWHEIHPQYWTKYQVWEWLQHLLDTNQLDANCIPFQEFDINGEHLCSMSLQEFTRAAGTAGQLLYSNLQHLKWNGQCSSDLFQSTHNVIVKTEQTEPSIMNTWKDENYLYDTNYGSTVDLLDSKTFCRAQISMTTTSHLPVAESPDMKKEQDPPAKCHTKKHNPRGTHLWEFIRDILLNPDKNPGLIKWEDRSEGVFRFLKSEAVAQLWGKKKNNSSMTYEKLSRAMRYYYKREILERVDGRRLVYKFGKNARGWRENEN
# Method in brief: as §1
# [7] = target: SPI1 (Homo sapiens, UniProt P17947 1-270)
# Method in brief: as §1
# [8] = target: SPIB (Homo sapiens, UniProt Q01892 1-262)
# SPIB, sequence (Q01892 whole entry): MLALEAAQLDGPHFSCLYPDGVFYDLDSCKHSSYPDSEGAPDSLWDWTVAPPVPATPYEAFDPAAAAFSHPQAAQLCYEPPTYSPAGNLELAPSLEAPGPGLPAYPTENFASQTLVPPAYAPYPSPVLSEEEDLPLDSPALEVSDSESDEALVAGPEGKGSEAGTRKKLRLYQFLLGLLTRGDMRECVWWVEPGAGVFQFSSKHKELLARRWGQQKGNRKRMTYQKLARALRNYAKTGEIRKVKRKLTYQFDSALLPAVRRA
# Method in brief: as §1
# [9] = target: T6, ELK3 (Homo sapiens, UniProt P41970 1-407)
# T6 sequence: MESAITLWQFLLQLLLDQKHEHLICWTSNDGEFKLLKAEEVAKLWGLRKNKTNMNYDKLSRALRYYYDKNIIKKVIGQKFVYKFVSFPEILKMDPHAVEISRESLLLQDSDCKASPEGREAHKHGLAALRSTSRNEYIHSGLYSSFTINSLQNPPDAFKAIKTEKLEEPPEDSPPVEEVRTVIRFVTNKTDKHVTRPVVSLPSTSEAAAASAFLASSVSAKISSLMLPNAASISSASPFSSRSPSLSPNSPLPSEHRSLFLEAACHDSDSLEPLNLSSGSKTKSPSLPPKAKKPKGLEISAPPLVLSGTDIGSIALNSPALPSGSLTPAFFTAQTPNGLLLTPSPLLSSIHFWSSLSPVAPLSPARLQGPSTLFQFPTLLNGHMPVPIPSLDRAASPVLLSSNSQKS
# Method in brief: as §1
sequence,measurement,setting,value
GACCTG,binding signal,[1],"1.19 fold enrichment (6-mer frequency, TF over GST control)"
same,binding signal,[2],"1.26 fold enrichment (6-mer frequency, TF over GST control)"
same,binding signal,[3],"1.19 fold enrichment (6-mer frequency, TF over GST control)"
same,binding signal,[4],"1.26 fold enrichment (6-mer frequency, TF over GST control)"
same,binding signal,[5],"1.27 fold enrichment (6-mer frequency, TF over GST control)"
same,binding signal,[6],"1.28 fold enrichment (6-mer frequency, TF over GST control)"
same,binding signal,[7],"1.26 fold enrichment (6-mer frequency, TF over GST control)"
same,binding signal,[8],"1.17 fold enrichment (6-mer frequency, TF over GST control)"
same,binding signal,[9],"1.35 fold enrichment (6-mer frequency, TF over GST control)"
TCTCCG,binding signal,[1],"1.51 fold enrichment (6-mer frequency, TF over GST control)"
same,binding signal,[2],"1.49 fold enrichment (6-mer frequency, TF over GST control)"
same,binding signal,[3],"1.57 fold enrichment (6-mer frequency, TF over GST control)"
same,binding signal,[4],"1.42 fold enrichment (6-mer frequency, TF over GST control)"
same,binding signal,[5],"1.6 fold enrichment (6-mer frequency, TF over GST control)"
same,binding signal,[6],"1.57 fold enrichment (6-mer frequency, TF over GST control)"
same,binding signal,[7],"1.54 fold enrichment (6-mer frequency, TF over GST control)"
same,binding signal,[8],"1.52 fold enrichment (6-mer frequency, TF over GST control)"
same,binding signal,[9],"1.38 fold enrichment (6-mer frequency, TF over GST control)"
TTCGAG,binding signal,[1],"1.18 fold enrichment (6-mer frequency, TF over GST control)"
same,binding signal,[2],"1.23 fold enrichment (6-mer frequency, TF over GST control)"
same,binding signal,[3],"1.31 fold enrichment (6-mer frequency, TF over GST control)"
same,binding signal,[4],"1.14 fold enrichment (6-mer frequency, TF over GST control)"
same,binding signal,[5],"1.25 fold enrichment (6-mer frequency, TF over GST control)"
same,binding signal,[6],"1.19 fold enrichment (6-mer frequency, TF over GST control)"
same,binding signal,[7],"1.21 fold enrichment (6-mer frequency, TF over GST control)"
same,binding signal,[8],"1.31 fold enrichment (6-mer frequency, TF over GST control)"
same,binding signal,[9],"1.3 fold enrichment (6-mer frequency, TF over GST control)"
GGACAT,binding signal,[1],"1.19 fold enrichment (6-mer frequency, TF over GST control)"
same,binding signal,[2],"1.19 fold enrichment (6-mer frequency, TF over GST control)"
same,binding signal,[3],"1.24 fold enrichment (6-mer frequency, TF over GST control)"
same,binding signal,[4],"1.24 fold enrichment (6-mer frequency, TF over GST control)"
same,binding signal,[5],"1.19 fold enrichment (6-mer frequency, TF over GST control)"
same,binding signal,[6],"1.19 fold enrichment (6-mer frequency, TF over GST control)"
same,binding signal,[7],"1.13 fold enrichment (6-mer frequency, TF over GST control)"
same,binding signal,[8],"1.14 fold enrichment (6-mer frequency, TF over GST control)"
same,binding signal,[9],"1.19 fold enrichment (6-mer frequency, TF over GST control)"
TCTAAC,binding signal,[1],"1.18 fold enrichment (6-mer frequency, TF over GST control)"
same,binding signal,[2],"1.28 fold enrichment (6-mer frequency, TF over GST control)"
same,binding signal,[3],"1.16 fold enrichment (6-mer frequency, TF over GST control)"
same,binding signal,[4],"1.22 fold enrichment (6-mer frequency, TF over GST control)"
same,binding signal,[5],"1.21 fold enrichment (6-mer frequency, TF over GST control)"
same,binding signal,[6],"1.16 fold enrichment (6-mer frequency, TF over GST control)"
same,binding signal,[7],"1.13 fold enrichment (6-mer frequency, TF over GST control)"
same,binding signal,[8],"1.19 fold enrichment (6-mer frequency, TF over GST control)"
same,binding signal,[9],"1.16 fold enrichment (6-mer frequency, TF over GST control)"
AATCGC,binding signal,[1],"1.12 fold enrichment (6-mer frequency, TF over GST control)"
same,binding signal,[2],"1.09 fold enrichment (6-mer frequency, TF over GST control)"
same,binding signal,[3],"1.14 fold enrichment (6-mer frequency, TF over GST control)"
same,binding signal,[4],"1.07 fold enrichment (6-mer frequency, TF over GST control)"
same,binding signal,[5],"1.13 fold enrichment (6-mer frequency, TF over GST control)"
same,binding signal,[6],"1.16 fold enrichment (6-mer frequency, TF over GST control)"
same,binding signal,[7],"1.05 fold enrichment (6-mer frequency, TF over GST control)"
same,binding signal,[8],"1.08 fold enrichment (6-mer frequency, TF over GST control)"
same,binding signal,[9],"1.16 fold enrichment (6-mer frequency, TF over GST control)"
GTACAC,binding signal,[1],"1.18 fold enrichment (6-mer frequency, TF over GST control)"
same,binding signal,[2],"1.31 fold enrichment (6-mer frequency, TF over GST control)"
same,binding signal,[3],"1.18 fold enrichment (6-mer frequency, TF over GST control)"
same,binding signal,[4],"1.29 fold enrichment (6-mer frequency, TF over GST control)"
same,binding signal,[5],"1.17 fold enrichment (6-mer frequency, TF over GST control)"
same,binding signal,[6],"1.14 fold enrichment (6-mer frequency, TF over GST control)"
same,binding signal,[7],"1.18 fold enrichment (6-mer frequency, TF over GST control)"
same,binding signal,[8],"1.18 fold enrichment (6-mer frequency, TF over GST control)"
same,binding signal,[9],"1.23 fold enrichment (6-mer frequency, TF over GST control)"
